Type in all cases: functional
Assay [1] deals with Solute carrier family 2, facilitated glucose transporter member 1 (Homo sapiens) (UniProt P11166). Briefly: ST_JUDE_LEISH: Cytotoxicity at 2uM final concentration against transgenic Leishmania Mexicana promastigotes LmGLUT1 that are glucose transport deficient and complemented with the human glucose transporter GLUT1. Activity is measured by DNA content using SYBR green in vitro.

For assay [2], the target named is Hexose transporter 1 (Plasmodium falciparum) (UniProt O97467). Briefly: ST_JUDE_LEISH: Cytotoxicity at 2uM final concentration against transgenic Leishmania Mexicana promastigotes LmPfHT that are glucose transport deficient and complemented with the Plasmodium falciparum hexose transporter. Activity is measured by DNA content using SYBR green in vitro.
For assay [3], the target named is Glucose transporter (Leishmania mexicana) (UniProt O61059). The assay is described as follows: ST_JUDE_LEISH: Cytotoxicity at 2uM final concentration against transgenic Leishmania Mexicana promastigotes LmGT2 that are glucose transport deficient and complemented with the L. Mexicana glucose transporter 2. Activity is measured by DNA content using SYBR green in vitro.

Chain of Solute carrier family 2, facilitated glucose transporter member 1 (Homo sapiens) (P11166 whole entry): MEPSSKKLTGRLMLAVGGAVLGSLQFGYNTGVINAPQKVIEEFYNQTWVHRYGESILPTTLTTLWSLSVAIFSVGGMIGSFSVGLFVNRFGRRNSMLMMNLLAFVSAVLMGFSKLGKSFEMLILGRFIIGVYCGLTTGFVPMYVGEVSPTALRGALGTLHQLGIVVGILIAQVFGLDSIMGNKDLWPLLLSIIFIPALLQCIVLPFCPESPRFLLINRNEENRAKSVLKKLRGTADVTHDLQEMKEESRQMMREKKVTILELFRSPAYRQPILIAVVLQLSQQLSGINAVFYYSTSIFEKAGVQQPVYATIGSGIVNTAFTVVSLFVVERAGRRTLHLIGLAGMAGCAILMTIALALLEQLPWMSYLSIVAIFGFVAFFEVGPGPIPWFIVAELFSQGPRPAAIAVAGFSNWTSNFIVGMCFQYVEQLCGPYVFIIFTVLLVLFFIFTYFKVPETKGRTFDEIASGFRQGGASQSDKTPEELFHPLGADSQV

On to `CC(CCc1ccccc1)NCC(O)c1ccc2c3c(cccc13)S(=O)(=O)N2C` (stereo unspecified), for which the inhibition – broadly, the relative decrease from the control value, in per cent – in assay [1] was determined as 5.47%; in assay [2], 5.04%; in assay [3], 4.71%.
The corresponding values for `Cc1cc(N[C@@H](Cc2ccccc2)C(=O)NCCOc2ccccc2)nc(NCCc2ccc(F)cc2)n1` are 15.1%, 11.7% and 10.1%.
The like results for `Fc1ccc(CNc2ccc3ncc(-c4cccnc4)n3n2)cc1` were, in that order, 2.61%, 2.21% and 0.67%.
The corresponding values for `CCCCc1cc(Cc2cnc(N)nc2N)cc(OC)c1OC` are 3.17%, 2.41% and 0.98%.
On to `O=C(Nc1ccc(Cn2ncc(N3CCCNCC3)c(Cl)c2=O)cc1)Nc1cccc(Oc2ccccc2)c1`, for which the results for the inhibition in assay [1], in assay [2] and in assay [3] were 2.36%, 2.39% and 1.79%, respectively.
Take `c1ccc(Cn2nnnc2-c2cccc(Nc3ccnc4cc(-c5nccs5)ccc34)c2)cc1`: the inhibition in assay [1] stood at 1.8%; in assay [2] it was 2.17%; in assay [3], 1.96%.
As to `CCC(C)(C)c1ccc(N2C(N)=NC(N)=NC2(C)C)cc1`, the inhibition in assay [1] is -2.05%; in assay [2] it was -1.28%; in assay [3], -2.78%.
Consider `Cc1[nH]c(C)c(-c2ccc(-c3ccc(C(F)(F)F)cc3C(F)(F)F)nc2)c(=O)c1Br`, for which the figures for the inhibition in assay [1], in assay [2] and in assay [3] were -0.49%, -2.4% and 0.14%, respectively.
The like results for `COc1ccccc1Cc1nc2ccccc2nc1SCC(=O)Nc1cccc(C(F)(F)F)c1` were, in that order, 3.27%, 3.21% and 1.7%.
The corresponding values for `O=C(Nc1ccccc1)Nc1cccc(-c2nn3c(OCCN4CCCC4)cccc3c2-c2ccncc2)c1` are 5.75%, 6.38% and 6.34%.
The like results for `COc1cc2ccccc2cc1CCNCCCCNCCc1cc2ccccc2cc1OC` were, in that order, 101%, 82.7% and 104%.
Regarding `Cc1c(NC(=O)COc2ccc(Cl)cc2C(=O)c2cc(F)cc(C(F)(F)F)c2)ccc2ncsc12`, the figures for the inhibition in assay [1], in assay [2] and in assay [3] were 9.85%, 9.17% and 7.93%, respectively.
For the compound `COc1cc(NC(=O)c2cccs2)c(C(=O)NCc2ccc(C)cc2)cc1OC`, the inhibition in assay [1] was 5.62%; in assay [2] it was 4.22%; in assay [3] it was 7.02%.
The like results for `CC(C)NCc1cccc(-c2cccc(-c3nc4ccccc4[nH]3)c2)c1` were, in that order, -1.73%, 0.59% and -1.69%.
Consider `CCN(CC)/C(=N/C(=N)Nc1ccc(Br)cc1)NCCCCCCN/C(=N\C(=N)Nc1ccc(Br)cc1)N(CC)CC`, for which the results for the inhibition in assay [1], in assay [2] and in assay [3] were -1.08%, 0.19% and -0.11%, respectively.
For the compound `O=C(NCc1cccc(F)c1)Nc1cccc(-c2ccc(-c3nc4cc(C(F)(F)F)ccc4[nH]3)cc2)c1`, the inhibition in assay [1] worked out at 0.26%; in assay [2], 1.57%; in assay [3], 0.07%.
The corresponding values for `COc1ccc2nccc(N3CCCN(CCNS(=O)(=O)c4ccc5c(c4)NC(=O)CS5)CC3)c2n1` are 0.19%, 1% and -0.73%.
The like results for `Cc1cc(=NN=Cc2ccccc2Cl)c2ccccc2[nH]1` were, in that order, 8.12%, 8.36% and 5.86%.
The like results for `O=C(Nc1cccc(-c2cccc(F)c2)c1)C1CCN(Cc2ccc(O)cc2)CC1` were, in that order, 2.54%, 2.14% and 2.19%.
On to `COc1cc2ncnc(NCCc3ccccc3Cl)c2cc1OC`, for which the inhibition was -1.61% in assay [1], -0.48% in assay [2] and -0.92% in assay [3].
On to `O=C(NCc1cccnc1)C(c1cc2ccccc2o1)N1CCN(C(c2ccccc2)c2ccccc2)CC1` (stereo unspecified), for which the inhibition in assay [1] is 1.36%; in assay [2], 2.1%; in assay [3] it was 0.65%.
On to `CC1(C)N=C(N)N=C(N)N1OCc1ccc2ccccc2c1`, for which the values for the inhibition in assay [1], in assay [2] and in assay [3] were 8.29%, 7.22% and 6.67%, respectively.
The like results for `CN1CCN(c2ccnc3ccc(NC(=O)Nc4c(Cl)cccc4Cl)cc23)CC1` were, in that order, -2.39%, -2.3% and -1.19%.
The corresponding values for `COc1ccc(NC(=O)[C@H](CC(C)C)Nc2cc(C)nc(NCCc3ccccc3OC)n2)cc1` are 1.28%, 2.79% and 0.24%.
The like results for `COc1ccc2c(NN=Cc3ccccc3)ccnc2c1` were, in that order, 1.36%, -2.08% and -1.04%.
With `COc1ccc(NC(=O)Nc2cccc(-c3cccc(-c4nc5cccc(C)c5[nH]4)c3)c2)cc1`, the inhibition in assay [1] was -1.25%; in assay [2], -0.57%; in assay [3], -1.79%.
The corresponding values for `O=C(NC(CCCN1CCC2(CC1)OCc1ccccc12)c1ccc(Cl)c(Cl)c1)c1cc(C(F)(F)F)cc(C(F)(F)F)c1` (stereo unspecified) are 1.7%, 0.26% and -2.79%.
The corresponding values for `CC1(C)N=C(N)N=C(N)N1OCC1COc2ccccc2O1` (stereo unspecified) are 1.54%, 0.64% and 0.96%.
The like results for `Cc1cccc2nc(-c3cccc(-c4cccc(NC(=O)c5csnn5)c4)c3)[nH]c12` were, in that order, 4.92%, 1.69% and -0.76%.
Take `COc1ccc(CN2CCC2=O)c(OC)c1`: the inhibition in assay [1] was 4.12%; in assay [2] it was 3.17%; in assay [3], 3.38%.
Regarding `CCCCCN1CCC(NC(=O)c2ccc(C(=O)Nc3ccc(C(C)C)cc3)cc2)CC1`, the values for the inhibition in assay [1], in assay [2] and in assay [3] were -0.86%, -0.06% and -5.29%, respectively.
The corresponding values for `Cc1cccc(NC(c2cccs2)c2c(NC(=O)c3ccccc3)sc(C)c2C)n1` (stereo unspecified) are 6.21%, 3.93% and 2.13%.
The corresponding values for `COc1ccc(C2C(C(=O)Nc3ccccc3)=C(C)Nc3c(C(=O)Nc4ccccc4)cnn32)cc1` (stereo unspecified) are 2.83%, 0.21% and 0.09%.
Take `Cc1noc(C)c1-c1cccc(CNCc2cccc(-c3ccc(-c4nc5ccccc5[nH]4)cc3)c2)c1`: the values for the inhibition in assay [1], in assay [2] and in assay [3] were 0.58%, -1.28% and -1.53%, respectively.
The like results for `Cc1cc(N[C@@H](Cc2ccccc2)C(=O)NCc2cccs2)nc(NCCc2ccccn2)n1` were, in that order, 6.58%, 3.27% and 1.45%.
The like results for `COc1ccc2nccc([C@@H](O)CN3CCC(NCc4ccc5cccc(O)c5n4)CC3)c2n1` were, in that order, 5.63%, 11.5% and 0.77%.
The corresponding values for `O=S(=O)(c1cccc(Cl)c1F)N(CCC(O)(C(F)(F)F)C(F)(F)F)Cc1cccc(O)c1` are 5.8%, -1.78% and -0.05%.

(Values after ChEMBL document CHEMBL3433997, “St. Jude Leishmania screening dataset” (2016).)
